Compound activity from PubChem BioAssay.
Hits are enriched below; roughly 4% of the tested compounds scored in any of these assays.
MITF TRPM1 inh: inhibitors of MITF-driven TRPM1 promoter in melanoma cells. SK-MEL-5 TRPM1 promoter luciferase, 24 h. inhibition, % at 12.5 µM. hit rate 0.83% among 330,000;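 active = mean inhibition across replicates of 60% or more, whatever share of single replicates reaches that level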
TROY signal inh: blocks TROY-dependent signaling in reporter cells | AID 1347056 | inhibition, % at 10 µM | hit rate 0.98% among 360,000 | Q293 LMP1-TROYcd NF-kB luciferase reporter, 4 h;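 active = compounds whose plate-normalised and pattern-corrected inhibition of the luciferase reporter signal at the single screening dose is 50% or more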
EBV LMP1 NFkB: reduces LMP1-driven NF-kappaB luciferase signal; AID 504558; hit rate 0.69% among 350,000; LMP1-induced NF-kappaB luciferase reporter cells, luminescence; inhibition, % at 12.5 µM; in the data active = inhibition above about 41%;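 also: 0% = neutral control wells and 100% = reference inhibitor control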
HIF-2a block: blocks HIF-2a reporter activity | hit rate 0.72% among 360,000 | inhibition, % at 18.8 µM | 786-0 RCC cells HIF-2a reporter, luciferase luminescence, overnight | AID 624352;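 active = inhibition of the luminescence signal of 40% or more relative to plate controls, in a single-dose primary screen at 18.75 µM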
TWEAK-Fn14 inh: blocks TWEAK-Fn14 interaction in a reporter cell assay; TWEAK-stimulated Fn14 reporter cells, luciferase luminescence, 8 h; inhibition, % at 10 µM; hit rate 2% among 360,000; AID 1159606; in the data active = inhibition above about 50%
Peg3 prom inh: reduces Peg3 promoter-driven luciferase expression in HeLa; HeLa PEG-Prom luciferase reporter, luminescence, overnight; inhibition, % at 20 µM; hit rate 1.7% among 360,000;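 active = inhibition of at least 50% at 20 µM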
* marks the source's active call; other numbers are inactive results; . = not tested or not shown.

SMILES	MITF TRPM1 inh	TROY signal inh	EBV LMP1 NFkB	HIF-2a block	TWEAK-Fn14 inh	Peg3 prom inh
O=C1NC(Cc2ccc(O)cc2)c2nc3cc(F)c(F)cc3c(=O)n2-c2cc3ccccc3cc21 (stereo not given)	.	23	-2	-3	37	47
CC(N)c1csc(NC(=O)Nc2cccc(C(F)(F)F)c2)n1 (stereo not given)	.	-14	.	10	10	78*
COc1ccc(C)cc1S(=O)(=O)N(CC(=O)Nc1cccc([N+](=O)[O-])c1)c1cc(C)cc(C)c1	10	9	-3	3	22	-3
Cc1ccccc1Cn1c(C)cc(C)c(C#N)c1=O	1	-1	0	7	9	8
Nc1ccc(-c2nnn(Cc3ccccc3)n2)cc1	-14	-38	-10	-149	65*	-116
O=C(C1CCN(c2ncnc3c2nc2n3CCCCC2)CC1)N1CCN(c2cccc(Cl)c2)CC1	28	49	6	27	54*	60*
CC(=O)CC1c2cc(F)ccc2C=C(c2ccsc2)N1c1ccc(C#CC2(O)CCCCC2)cc1 (stereo not given)	.	-13	.	-10	57*	.
CN(C(=O)CSc1nncc2ccccc12)c1ccccc1	.	-14	.	-22	32	-12
O=C1c2ccccc2C(=O)C1c1nccc2ccccc12	55	55*	23	3	97*	88*
Oc1ccccc1-c1nnc(SCCN2CCOCC2)n1Cc1ccccc1	22	-5	-2	-20	9	53*
Cn1c(SCC(=O)N2CCOCC2)nnc1-c1ccncc1	8	0	-10	4	-2	-1
OCc1cccc(-c2cnc3c(Nc4cccc(OC(F)(F)C(F)F)c4)nccn23)c1	.	42	.	-247	57*	-210
NS(=O)(=O)c1ccc(NC2=CC(=O)C(=O)c3ccccc32)cc1	78*	14	-7	-102	4	-2
CCOc1ncccc1C(=O)Nc1ccc2c(c1)OCCCO2	-17	-14	-1	-133	-4	-46
Cc1ccc(NC(=O)/C=C/c2ccc([N+](=O)[O-])s2)cc1	82*	16	-170	-58	50*	-72
CN1CCN(CC(O)COc2ccc(C34CC5CC(CC(C5)C3)C4)cc2)CC1 (stereo not given)	14	-10	-55	-20	-2	105*
O=C(CCN1C(=O)/C(=C/c2ccccc2Cl)SC1=S)N1CCOCC1	18	-33	5	-15	12	76*
COc1cccc(COC(=O)C2CCN(S(=O)(=O)c3ccc(C)cc3)CC2)c1OC	-5	2	-7	19	-17	20
CC(C)c1ccc(N=Cc2c(O)c3ccccc3oc2=O)cc1	-3	69*	-27	-74	82*	1
CC1=C(C(=O)N(C)C)CC(CC(=O)NC2CCCC2)C(=O)N1CCC1=CCCCC1 (stereo not given)	.	-34	-23	-161	-18	-140
C=CC(=O)Oc1ccc(N2Cc3ccccc3C2=O)cc1	.	11	.	-227	35	-5
COc1ccc(C(=O)/C(C#N)=N/Nc2ccc([N+](=O)[O-])cc2)cc1	72*	63*	31	-1	59*	38
O=c1c2ccccc2sc2ccc(NCCCN3CCOCC3)cc12	-73	-43	-18	-257	-50	-275
O=C(Nc1ccccc1)Nc1nc(-c2ccccc2)cs1	-16	21	14	-88	29	-67
O=C(CSc1nc2nc(-c3cccs3)cc(C(F)(F)F)c2c(=O)[nH]1)Nc1ccc(F)c(F)c1	15	49	-6	21	70*	46
SMILES	MITF TRPM1 inh	TROY signal inh	EBV LMP1 NFkB	HIF-2a block	TWEAK-Fn14 inh	Peg3 prom inh
CSCC[C@H](NC(=O)OC(C)(C)C)C(=O)N1CCC(C(=O)NCC(=O)Nc2ccc(C)cc2)CC1	-7	-17	-10	4	-11	1
C=CCC[C@H](Cc1ccc(F)cc1)C(=O)OC[C@H](Cc1c[nH]c2ccccc12)NC(=O)[C@@H](CC=C)CC(=O)N[C@@H](CO)Cc1ccccc1	75*	16	-3	-2	-14	35
CCOc1ccc(-n2c(C)cc(C(=O)CCl)c2C)cc1	69*	3	5	20	4	111*
COc1cccc(-c2csc(NC(=O)C3CC3)n2)c1	-107	-66	-25	-332	-16	-314
COc1ccc(/C=C/c2c(-c3ccc(OC)cc3)oc3ccc(-c4ccc(OC)cc4)cc23)cc1	8	0	2	-12	-1	21
CC(=O)c1cccc(NC(=O)Nc2ccc(C(=O)N3CCOCC3)cc2)c1	-2	12	49*	15	7	3
NCC12CC3CC(C1)CC(CN)(C3)C2	4	13	0	12	-2	1
CCOc1ccc(CNC(=O)CN2C(=O)CSc3ccc(S(=O)(=O)N4CCOCC4)cc32)cc1OC	0	-4	-2	8	-3	2
CCn1c(COC(=O)CNC(=O)c2cc(OC)c(OC)c(OC)c2)nc2cc(S(=O)(=O)N(C)C)ccc21	6	-2	-7	14	0	-2
CC(C)NC(=O)CSc1nnc2sc3ccccc3n12	-7	-8	-2	-86	-17	-38
C=CCN(CC=C)c1ncnc2[nH]ncc12	-16	32	29	15	67*	13
C=CC(=O)N1c2ccccc2Sc2ccc(NC(=O)OCC)cc21	23	30	-9	15	38	95*
COc1ccc(C(=O)Nc2nc3ccccc3s2)cc1	8	49	13	-36	98*	-50
Cc1nc2cc(NC(=O)Nc3ccccc3Cl)ccc2n1C	16	34	14	-21	59*	-25
COc1cc(-c2noc(C)c2C(=O)NCCc2ccccc2)cc(OC)c1OC	6	-21	8	-45	-19	-10
Cc1ccc(C(=O)NCCNc2nc3cc(C)c(C)cc3cc2C)cc1	-15	11	4	22	-2	61*
Cc1ccc(C)c(NC(=O)C2CCCN(c3cnccn3)C2)c1 (stereo not given)	6	6	2	18	3	1
COc1ccc(NC(=O)CCC(=O)N/N=C/c2ccc([N+](=O)[O-])s2)cc1	72*	-21	1	0	27	19
O=C(/C=C/c1c[nH]c2ccccc12)c1ccccc1	-42	-102	-34	-322	30	-308
CC1(C)CCc2cc(S(=O)(=O)N3CCN(S(=O)(=O)c4c(F)cccc4F)CC3)ccc2O1	-36	-50	-8	-111	-49	-152
COc1ccccc1Cn1c(=O)c2ccccc2n2c(Sc3ncnc4sccc34)nnc12	19	47	13	24	89*	26
CCCCOC(=O)c1ccc(Nc2ncnc3nc[nH]c23)cc1	-81	-67	-35	-180	-6	-200
